The values that follow come from PubChem BioAssay (EPA / NIEHS).

Each structure is given as a SMILES string. Values joined by “and” are separate entries in the source; they are usually repeats but may differ in a detail not shown here. Equal values may be shown once. Records with an inconclusive call do not appear. A structure can be active in one record and inactive in another. Active and inactive are the calls of the source. Rule for the calls: active = hit-call score of the fitted dose curve at least 0.9, where 1 is the maximum; inconclusive = response in the unintended direction; inactive = score below 0.9.

A short description of the experiment: TOX21_p53_BLA_p3_viability: Viability Assessment in the Tox21 HCT-116 p53 Agonism Beta-lactamase Assay, Phase 3 (AID 2283593).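 Note: cells exposed to compound for 16 h before reading.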 The source says: TOX21_p53_BLA_p3 is a cell-based, single-readout assay that uses HCT116, a human intestinal cell line, […] in a 1536-well plate.TOX21_p53_BLA_p3_viability is an assay readout measuring cellular ATP content and detected with CellTiter-Glo Luciferase-coupled ATP quantitation.TOX21_p53_BLA_p3_viability used a type of viability reporter where loss-of-signal activity can be used to understand changes in the cell viability. Furthermore, this assay endpoint can be referred to as a secondary readout, because this assay has produced multiple assay endpoints where this one serves a viability function. To generalize the intended target to other relatable targets, this assay endpoint is annotated to the cell cycle intended target family, where the subfamily is cytotoxicity.
Thawing Method: Place 14 mL of pre-warmed thaw medium into a 15 mL of conical tub. Remove the vial of cells to be thawed from liquid nitrogen and thaw rapidly by placing at 37C in a water bath with gentle agitation for 1-2 minutes. Decontaminate the vial by wiping with 70% ethanol before opening in a biological safety cabinet. Transfer the vial contents drop-wise into 14 mL of thaw medium in a sterile 15-mL conical tub. Centrifuge cells at 900 rpm for 4 minutes and resuspend in thaw medium. Transfer contents to the T75 tissue culture flask containing Thaw Medium and place flask in a humidified 37C/5% CO2 incubator. Switch to growth medium at first passage.Propagation Method: Aspirate medium, rinse once in DPBS, add 0.25% Trypsin/EDTA and swirl to coat the cell evenly. Add an equal volume of Growth Medium to inactivate Trypsin after 2-3 minutes incubation at 37C. Centrifuge cells at 900 rpm for 4 minutes and resuspend in growth medium. Cell should be passage or fed at least twice a week.Assay Protocol: Harvest cells from culture in growth medium and resuspend in assay medium. 2.2 Dispense 4000 cells/5 uL/well into 1536-well black/clear bottom plates using a Multidrop dispenser. After the cells were incubated at 37C for 5 hours, 23 nL of compounds dissolved in DMSO were transferred to the assay plate by a PinTool resulting in a 217-fold dilution. Incubate the plates for 16 hours at 37C, 5% CO2. Add 1 uL of 6X LiveBLAzer FRET B/G (CCF4-AM) Substrate Mixture to each well using a BioRAPTR dispenser and incubate the plates at room temperature for 2 hours. Measure fluorescence intensity at 460 and 530 nm emission and 405 nm excitation by an Envision detector. Data is expressed as the ratio of 460nm/530nm emissions. Add 4 uL of Cell-titer Glo to each well using BioRAPTR and incubate the plates at room temperature for […]. For cell viability readout that measures cytotoxicity, 4 ul/well of CellTiter-Glo reagent was added into the assay plates using a Flying Reagent Dispenser. After 30 min incubation at room temperature, the luminescence intensity in the plates was measured using a ViewLux plate reader.
With `O=[N+]([O-])c1ccc2c3c(cccc13)CC2`, the outcome was inactive. With `O=C(O)C(F)(F)C(F)(F)C(F)(F)C(F)(F)C(F)(F)C(F)(F)F`, the call was inactive. `BrCCBr`: the call was inactive.

For the compound `COP(=O)(OC)O/C(=C\Cl)c1cc(Cl)c(Cl)cc1Cl`, the outcome was inactive. On the same count and under the same terms, the result for `ClCC(Cl)CCl` reads “inactive”. `CCOP(OCC)OCC`: the result was inactive. As for `COc1cc(-c2ccc(N)c(OC)c2)ccc1N`, the compound was classed as inactive. As for `C(=NC1CCCCC1)=NC1CCCCC1`, the AC50 – broadly, the concentration at which the activity in the assay is half-maximal – was 17.7 µM (active) and 30.7 µM (active).

`O=[N+]([O-])c1c(Cl)c(Cl)cc(Cl)c1Cl`: the outcome was inactive. As to `COC(=O)c1sccc1S(=O)(=O)NC(=O)Nc1nc(C)nc(OC)n1`, the compound was called inactive. `CC(C)(C)CC(C)(C)c1ccc(O)cc1`: the concentration at half-maximal activity (AC50) was 35 µM (active) and the compound was classed as inactive. As for `C[C@]12CCC(=O)C[C@@H]1CC[C@@H]1[C@@H]2CC[C@]2(C)[C@@H](O)CC[C@@H]12`, the compound was classed as inactive.

`Clc1ccc(C2(Cn3cncn3)CC(Br)CO2)c(Cl)c1` (stereo not given): the call was inactive.

Turning to `CCCCCCCCCCCCCCCC[n+]1ccccc1`, the result was inactive; the concentration at half-maximal activity (AC50) is 45.6 µM (active) and 81 µM (active) and 46.1 µM (active). Regarding `C[C@H]1CCCC(=O)CCC/C=C/c2cc(O)cc(O)c2C(=O)O1`, the call was inactive. Same read-out and setting: to `P.[In]` belongs “inactive”.

For `O=C1C2(Cl)C3(Cl)C4(Cl)C(Cl)(Cl)C5(Cl)C3(Cl)C1(Cl)C5(Cl)C24Cl` (stereo not given), the AC50 is 80.6 µM (active) and 78.5 µM (active). As to `Cc1ccccc1N`, the call was inactive.

Regarding `CC(C)C1CCC(Cc2ccc(Cl)cc2)C1(O)Cn1cncn1` (stereo not given), the concentration at half-maximal activity (AC50) was 45.7 µM (active). As to `O=C(O)C(Cl)(Cl)Cl`, the compound was classed as inactive. Consider `O=[N+]([O-])c1ccc(O)c([N+](=O)[O-])c1`, for which the outcome was inactive. Consider `COc1ccc(C=O)cc1OC`, for which the result was inactive. For `Cn1sc(Cl)cc1=O`, the AC50 is 29.8 µM (active) and the result was inactive. Take `CCCCCCCCSC(=O)Oc1cc(Cl)nnc1-c1ccccc1`: the AC50 was 59.1 µM (active). Take `ClC1(Cl)C2(Cl)C3(Cl)C4(Cl)C(Cl)(Cl)C5(Cl)C3(Cl)C1(Cl)C5(Cl)C24Cl` (stereo not given): the call was inactive. In the case of `COc1cc2c(cc1OC)[C@@]13CCN4CC5=CCO[C@H]6CC(=O)N2[C@H]1[C@H]6[C@H]5C[C@H]43`, the call was inactive.

In the case of `NNC(=S)NN`, the compound was classed as inactive.

`CNC`: the compound was classed as inactive.

On to `CCOP(=O)(CN(CCO)CCO)OCC`, for which the outcome was inactive. Take `CC(C)(c1ccc(OCC2CO2)cc1)c1ccc(OCC2CO2)cc1` (stereo not given): the AC50 was 64.5 µM (active) and the compound was called inactive. For `O=C(OC1CCCCC1)c1ccccc1C(=O)OC1CCCCC1`, the compound was called inactive.

On to `Nc1ccc(-c2ccc(N)c(Cl)c2)cc1Cl`, for which the call was inactive. In the case of `Cc1ccccc1C(=O)Nc1cccc(OC(C)C)c1`, the result was inactive. On to `O=P(O)(O)CN(CP(=O)(O)O)CP(=O)(O)O`, for which the call was inactive. Still for that read-out and setting: to `CC(=O)OC(c1ccccc1)C(Cl)(Cl)Cl` (stereo not given) belongs “inactive”; to `Clc1nc(Cl)nc(Cl)n1`, “inactive”.
